# Source: PubChem BioAssay (National Center for Advancing Translational Sciences (NCATS))
# In the library only some 18% were active in any assay of this set; here they are far more common.
# DT40 TDP1 CPT – growth inhibition of DT40 Tdp1-/-;hTDP1 cells with camptothecin (screen for TDP1 inhibitors). chicken DT40 Tdp1-/-;hTDP1 cells + 20 nM CPT, ATP luminescence, 48 h. Potency, µM (titrated, usually from 46.2 µM), for the others: top-dose activity change, negative = growth inhibition, most hits filed as inhibitors. hit rate 12% among 420,000; note: potency is the fitted concentration of half-maximal effect; % is set by controls: 0 for no effect and ±100 for the full control effect; nearly all actives have a fitted effect of over 55% in size
#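 Cell growth measured by CellTiter-Glo luminescence after a minimum 48 h, 37 C compound exposure with 20 nM CPT in Tdp1-knockout DT40 cells stably expressing hTDP1, seeded 400/well; qHTS titration format.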
# TGFb inhibitor – TGF-b pathway inhibition. Potency, µM (highest dose often 46.1 µM), for the others: top-dose activity, negative = inhibition, usual class: inhibitors. hit rate 1.2% among 410,000. HepG2 CAGA-GFP TGF-b/SMAD3 reporter, GFP fluorescence, 18 h; TGF-beta stimulated, 500 pg/mL final; note: potency is the fitted concentration of half-maximal effect; % is set by controls: 0 for no effect and ±100 for the full control effect; nearly all actives have a fitted effect of over 65% in size
#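 HEPG2 CAGA-GFP, 1000 cells/well; 2 h settle, 37 C; cpd via pin tool; TGF-b 500 pg/mL final; 18 h, 37 C; GFP imaging ex488/em500-530; %Activity normalised to -TGF-b and +DMSO controls; CRC fit, curve class.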
# TDP1 block – TDP1 (human) enzyme inhibition | Potency, µM (doses to about 130 µM), for inactives: top-dose activity change, negative = inhibition, usual class: inhibitors | hit rate 0.28% among 350,000 | AID 485290 | recombinant TDP1, AlphaScreen DNA substrate cleavage; note: potency is the fitted concentration of half-maximal effect; % is set by controls: 0 for no effect and ±100 for the full control effect; nearly all actives have a fitted effect of over 40% in size
# Target sequence (Q9NUW8 whole entry, looked up): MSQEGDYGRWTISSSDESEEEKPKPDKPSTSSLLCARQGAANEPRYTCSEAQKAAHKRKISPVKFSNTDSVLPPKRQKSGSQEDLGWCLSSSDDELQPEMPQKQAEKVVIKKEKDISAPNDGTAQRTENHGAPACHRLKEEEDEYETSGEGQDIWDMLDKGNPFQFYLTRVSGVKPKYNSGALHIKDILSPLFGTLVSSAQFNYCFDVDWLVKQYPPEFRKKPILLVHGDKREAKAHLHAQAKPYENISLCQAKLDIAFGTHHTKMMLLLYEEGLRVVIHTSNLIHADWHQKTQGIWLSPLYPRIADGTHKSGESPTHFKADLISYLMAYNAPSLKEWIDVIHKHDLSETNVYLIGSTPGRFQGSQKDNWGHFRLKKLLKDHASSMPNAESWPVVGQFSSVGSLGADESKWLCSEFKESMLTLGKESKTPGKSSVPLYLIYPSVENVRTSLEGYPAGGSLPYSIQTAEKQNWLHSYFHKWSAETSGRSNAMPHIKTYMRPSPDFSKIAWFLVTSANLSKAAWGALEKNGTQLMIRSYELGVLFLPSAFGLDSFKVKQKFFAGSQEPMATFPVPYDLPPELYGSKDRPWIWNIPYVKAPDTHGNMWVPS
#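 Here, a 5' biotin and 3' phosphotyrosine-FITC DNA oligonucleotide reports Tdp1 activity: intact substrate bridges AlphaScreen beads, while cleavage leaves a 3' phosphate and drops signal. All incubations at room temperature.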
# HepG2 tox – HepG2 cytotoxicity, counter-screen for TGF-b inhibitors; HepG2 CAGA-GFP viability, ATP luminescence, 18 h; Potency, µM (doses to about 46.1 µM), for inactives: at the highest dose activity change, negative = cytotoxicity, actives largely listed as cytotoxic; hit rate 0.76% among 410,000; note: potency is the fitted concentration of half-maximal effect
#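 HepG2 CAGA-GFP cells (1000/well, DMEM with 1% FBS) received compound, then TGF-beta at 500 pg/mL final, and were incubated 18 hours at 37 degrees C. Viability was read by CellTiter-Glo luminescence. Media-only wells were set as complete cell-killing and DMSO as no toxicity.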
# IL-1B inflam inh – inflammasome signaling inhibition, IL-1 beta readout | hit rate 4.7% among 360,000 | activity change, % at 57.5 µM | THP-1 LPS/ATP IL-1B secretion, AlphaLISA, 16 h; active compounds read low; in the data active = activity change below about -50%; inconclusive = mostly about -30% to -49%; note: % is set by controls: 0 for no effect and ±100 for the full control effect
#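 THP-1 cells pretreated 1 hr with compounds (up to 57.5 uM final), then stimulated with LPS (250 ng/mL final) plus ATP (1.25 mM final); secreted IL-1B measured by AlphaLISA after 16 hr, decreased signal indicating inhibition.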
# TDP1 cell noCPT – qHTS for Inhibitors of human tyrosyl-DNA phosphodiesterase 1 (TDP1): qHTS in cells in absence of CPT; DT40 Tdp1-/- hTDP1 cells, no CPT, ATP luminescence, 48 h; Potency, µM (top dose mostly 46.2 µM), for the others: at the top dose activity change, negative = growth inhibition, actives largely listed as inhibitors; hit rate 15% among 420,000; AID 686978, 2013; note: potency is the fitted concentration of half-maximal effect; % is set by controls: 0 for no effect and ±100 for the full control effect; nearly all actives have a fitted effect of over 55% in size
#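 Compound effects on proliferation are scored in DT40 Tdp1-/-;hTDP1 cells in the absence of CPT. ATP levels (CellTiter-Glo luminescence) are recorded after a ≥48 hr, 37 °C incubation.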
# An asterisk follows results filed as active; ? = inconclusive; / = not tested or not shown; [ ] = dose if it differs, or a comment. Unless noted, calls come from the whole dose curve; as a rule, active = well fitted curve in the direction sought with a large enough effect; inconclusive = small, poorly fitted or top-dose-only effect, or another doubt; inactive = no such curve, though single readings can be large; an effect the other way counts as inactive or inconclusive.
SMILES,DT40 TDP1 CPT,TGFb inhibitor,TDP1 block,HepG2 tox,IL-1B inflam inh,TDP1 cell noCPT
CCCCN1CC[C@H]2C=CC[C@@H](C(=O)Nc3ccccc3)[C@H]2C1=O,?,-13%,/,-2%,30,-5%
CCCCOc1ccc(S(=O)(=O)Nc2ccc(-c3ccc(N4CCCCCC4)nn3)cc2)cc1,13µM*,4%,5%,-1%,/,?
Cc1ccsc1-c1cc2nc(Nc3ccc(F)cc3)n(C)c(=O)c2s1,?,-13%,/,-27%,-23,?
COc1cc(NC(=O)NCCN2CCN(c3ccc(Cl)cc3)CC2)ccc1C,?,14%,2%,-35%,-60*,?
COc1cc(-n2ccnc2SC)c(Cl)cc1Cl,?,?,7%,-9%,12,18µM*
COc1ccc(NC(=O)[C@H](Cc2ccccc2)N2Cc3ccccc3C2=O)cc1OC,-7%,-5%,1%,-20%,/,-17%
Cc1cccc(NC(=O)NC(C)CCc2ccccc2)c1 (stereo not drawn),-18%,-4%,-3%,-4%,-57*,-17%
CCC[C@@H](CN[C@@H](CNC)C(C)C)NCCCCc1ccccc1,1µM*,?,/,16µM*,-15,0.82µM*
Cc1nn(-c2ccccc2)c(Cl)c1/C=C1\C(=O)N(C)C(=S)N1C,?,-8%,6%,-23%,-23,15µM*
Cc1c(C(=O)NCc2ccccc2Cl)sc2ncnc(N(C)C3CCCCC3)c12,?,-2%,3%,-12%,/,18µM*
COC(=O)c1ccc(-c2ccc(/C=N/N3C(=O)C4C5C=CC(CC5)C4C3=O)o2)cc1 (stereo not drawn),0%,4%,5%,11%,2,-28%
CCC(=O)N1CCc2cc(CNC(=O)c3cccc(N(C)C)c3)ccc21,-7%,0%,5%,-17%,/,-26%
CC1=C(C(=O)OCc2ccccc2)C(c2cccnc2)n2ncnc2N1 (stereo not drawn),18µM*,37%,-2%,8%,19,15µM*
COc1cc(/C=C/C(=O)OCC(=O)N(C)C2CCS(=O)(=O)C2)ccc1OC(F)F (stereo not drawn),1%,0%,1%,-24%,1,2%
COc1ccc(S(=O)(=O)N2CCCCCC2)cc1C(=O)N(C)CC(=O)Nc1ccc(Cl)c(Cl)c1,?,-17%,/,-7%,-59*,?
COc1ccc(-c2cc(C(=O)Nc3ccc(C(N)=O)cc3)c3ccccc3n2)cc1OC,?,?,5%,-166%,0,5.8µM*
Cc1cccc(OCC(=O)Nc2ccccc2N2CCN(C)CC2)c1,-14%,-3%,/,-11%,-26,?
COC(=O)[C@@]12C[C@@H](CC(=O)NCc3cccc4ccccc34)C(=O)N(Cc3ccccc3)C1=CCC(C)(C)C2,?,/,/,/,-61*,?
CC1(Cc2ccc(Cl)c(Cl)c2)C(=O)Nc2ccc(S(=O)(=O)NC3CCCCC3)cc21 (stereo not drawn),?,13µM*,/,-97%,-17,?
COc1cc(OC)cc(OC(=O)C2CCN(S(=O)(=O)c3ccc(OC)c(OC)c3)CC2)c1,-16%,?,/,-4%,10,-7%
Cc1cccc(-n2ccnc2SCC(=O)Nc2ccc(F)cc2F)c1C,16µM*,-3%,3%,-19%,/,21µM*
COc1cccc(CNC(=O)CSc2nc3ccccc3nc2Cc2ccc(C)cc2)c1OC,0%,-23%,3%,-4%,/,-3%
CCC1(C)CC(CCNS(=O)(=O)c2ccc(C)cc2)(c2ccc(C)cc2)CCO1 (stereo not drawn),18µM*,?,1%,-49%,-9,29µM*
CC(C)C(=O)N1CCCC1(C)C(=O)Nc1ccc(-n2cncn2)cc1 (stereo not drawn),4%,10%,/,-10%,0,7%
CCOc1ccc(CNC(=S)Nc2ccccc2)cc1Cl,?,?,0%,-22%,-79*,?
SMILES,DT40 TDP1 CPT,TGFb inhibitor,TDP1 block,HepG2 tox,IL-1B inflam inh,TDP1 cell noCPT
O=C(CSc1nc(-c2ccccc2)cn1-c1ccccc1F)Nc1ccc(F)cc1,18µM*,14µM*,10%,-21%,/,?
Cn1c(=O)c2c(nc(CN3CCc4ccccc4C3)n2Cc2ccc(Cl)cc2)n(C)c1=O,-18%,-2%,3%,-2%,10,-4%
Cc1ccc(OCC(=O)Nc2cc(S(=O)(=O)N3CCCCC3)ccc2C)c([N+](=O)[O-])n1,-30%,-11%,5%,10%,-19,-13%
COCCn1c(C)cc(C2=NNC(=Nc3ccccc3F)SC2)c1C,?,0%,8%,-13%,-16,?
COc1ccc(NC(=O)COC(=O)c2c(C)noc2C)cc1Cl,0%,13%,/,-4%,-18,-3%
O=C(NC1CCCCC1)N1CCc2ccccc2C1,-11%,0%,8%,-3%,-79*,-18%
CN(C)CCOc1ccccc1Cc1ccccc1,?,8%,-2%,-5%,-17,?
O=C(Nc1nc(-c2ccc(S(=O)(=O)N3CCCC3)cc2)cs1)c1cccs1,?,0%,5%,-30%,?,15µM*
CN(Cc1ccccc1)C(=O)CSc1nc2ccsc2c(=O)n1-c1ccc(F)cc1,?,-19%,-3%,9%,/,21µM*
Cc1ccc(C)c(NS(=O)(=O)c2ccc3c(c2)n(C)c(=O)n3C)c1,-20%,11%,4%,-9%,/,-16%
CC(C)(C)c1ccc(-n2ncc3c2CCCC3NC(=O)CCCn2cncn2)cc1 (stereo not drawn),13µM*,-5%,/,-20%,-12,?
CCC(C(=O)Nc1cc(OC)ccc1OC)n1nc(-c2ccccc2)c2c(c1=O)CCCC2 (stereo not drawn),16µM*,?,5%,-20%,/,18µM*
CCOC(=O)C1(C)/C(=N/Nc2ccccc2OC)C(=O)C(=O)N1c1ccccc1 (stereo not drawn),23µM*,-14%,10%,-14%,2,13µM*
CCOC(=O)c1ccc(NC(=O)CCn2nnc3ccccc32)cc1,-2%,-5%,3%,-7%,3,-10%
COc1cccc(NC(=O)c2cnc(SCC(=O)NCc3ccc4c(c3)OCO4)n(C)c2=O)c1,21µM*,-7%,/,-23%,-11,12µM*
CC1CCC(NC(=O)COC(=O)CNC(=O)c2ccc3ccccc3c2)CC1 (stereo not drawn),-9%,-2%,-1%,-20%,12,-20%
CCCc1nn2c(=O)cc(CSCC(=O)Nc3cccc(OC)c3)nc2s1,1%,12%,1%,-3%,8,27%
